From ChEMBL document CHEMBL1157539, “Thousands of chemical starting points for antimalarial lead identification” (Nature, 2010) come the findings set out here.

Common to all, as to type: functional
For test [1], the system named is Plasmodium falciparum. Briefly: GSK_TCMDC: Inhibition of Plasmodium falciparum 3D7 in whole red blood cells, using parasite LDH activity as an index of growth. Test compounds present at 2uM.
In test [2] the test system is Plasmodium falciparum. Put plainly: GSK_TCMDC: Inhibition of Plasmodium falciparum Dd2 in whole red blood cells, using parasite LDH activity as an index of growth. Test compounds present at 2uM.
The subject of test [3] is HepG2. Briefly: GSK_TCMDC: Percent inhibition of human HepG2 cell line. Test compounds present at 10uM.

With `O=C(Nc1ccc2c(c1)OCCO2)c1cc(-c2cccnc2)nc2ccc(Cl)cc12`, the values for the Inhibition in test [1], in test [2] and in test [3] were 95%, 27% and 2%, respectively.

Consider `COc1cc(Nc2nccc(-c3c(-c4cccc(NC(=O)c5c(F)cccc5F)c4)nn4ccccc34)n2)cc(OC)c1OC`, for which the Inhibition turned out to be 98% in test [1], 98% in test [2] and 74% in test [3].

Turning to `O=C(/C=C/c1ccc(Cl)c(Cl)c1)NCCCCCCN1CCCN(C(=O)Nc2ccc(F)c(Cl)c2)CC1`, the Inhibition in test [1] is 98%; in test [2], 1%; in test [3], 30%.

For the compound `CCCc1ccc(NC(=O)c2ccc(CN3CCCN(Cc4cccc(O)c4)CC3)cc2)cc1.O=C(O)C(F)(F)F`, the Inhibition in test [1] was found to be 100%; in test [2], 63%; in test [3], 51%.

With `CCCNCc1ccc(-c2ccc(CN(CCOC)C(=O)CCc3ccc(OC)cc3)cc2)nc1.O=C(O)C(F)(F)F`, the Inhibition in test [1] is given as 98%; in test [2] it was 29%; in test [3] it was 11%.

On to `Cl.O=S(=O)(Nc1ccc2nccc(N3CCNCC3)c2c1)c1ccc(-c2ccccc2)cc1`, for which the Inhibition in test [1] is listed as 100%; in test [2], 0%; in test [3], 0%.

Turning to `COc1ccc(NC(=O)Nc2ccc(Nc3nc(C)cc(N4CCCC4)n3)cc2)cc1`, the results for the Inhibition in test [1], in test [2] and in test [3] were 100%, 100% and 14%, respectively.

As for `O=C(NCc1ccc(F)cc1)c1cnc(N2CCN(c3ccncc3)CC2)c(Cl)c1.O=C(O)C(F)(F)F`, the Inhibition in test [1] was 98%; in test [2] it was 44%; in test [3], 30%.

Take `COc1ccc2nc(C)cc(N/N=C/C=C/c3ccccc3)c2c1`: the Inhibition is 100% in test [1], 100% in test [2] and 27% in test [3].

As for `Cn1c(N)c(C(=O)CSc2nnc(-c3cccs3)n2Cc2ccccc2)c(=O)n(C)c1=O`, the Inhibition in test [1] turned out to be 85%; in test [2], 68%; in test [3], 0%.

For `CNC(=O)c1ccccc1Nc1nc(Nc2ccc(N3CCN(C)CC3)nc2)ncc1C.Cl`, the Inhibition is reported as 92% in test [1], 50% in test [2] and 75% in test [3].

Consider `Fc1cc(Cl)ccc1Nc1ccnc2cc(-c3ccc(CNCCN4CCOCC4)o3)ccc12`, for which the Inhibition stood at 100% in test [1], 100% in test [2] and 13% in test [3].

With `CSc1ccc(NC(=O)Nc2cc(C)nc3ccccc23)cc1Br`, the Inhibition in test [1] came to 100%; in test [2], 66%; in test [3], 7%.

Consider `O=C(O)C(F)(F)F.c1ccc2[nH]c(-c3ccc(-c4ccc(CNC5CC5)cc4)s3)nc2c1`, for which the Inhibition in test [1] amounted to 91%; in test [2], 19%; in test [3], 25%.

In the case of `COCCNC(=O)C1CCN(C(c2ccc(Cl)cc2)c2ccc(Cl)cc2)CC1`, the Inhibition in test [1] stood at 86%; in test [2], 73%; in test [3], 3%.

As for `COc1ccc(NC(=O)NC2CCN(c3ccnc4cc(Cl)ccc34)C2)cc1.O=C(O)C(F)(F)F` (stereo not drawn), the Inhibition in test [1] was determined as 100%; in test [2], 69%; in test [3] it was 10%.

With `CCOC(=O)N(C)/N=C/[C@H](CCc1ccccc1)NC(=O)[C@H](CC(C)C)NC(=O)c1cc2cccc(OC)c2o1`, the values for the Inhibition in test [1], in test [2] and in test [3] were 86%, 70% and 2%, respectively.

Regarding `O=C(Nc1ccc(-c2cccc(-c3nc4cc(C(F)(F)F)ccc4[nH]3)c2)cc1)c1ccncc1`, the Inhibition in test [1] is reported as 100%; in test [2], 23%; in test [3], 63%.

As to `N#Cc1ccc(CN2CCC(Oc3ccc(NC(=O)c4cccs4)cc3Cl)C2)cc1.O=C(O)C(F)(F)F` (stereo not drawn), the figures for the Inhibition in test [1], in test [2] and in test [3] were 96%, 95% and 31%, respectively.

As for `Cc1c(CNCCCNc2nc3ccccc3[nH]2)[nH]c2cc(Cl)cc(Cl)c12`, the Inhibition in test [1] turned out to be 100%; in test [2] it was 0%; in test [3], 59%.

With `O=C(Nc1ccc(-c2nc3cc4ccccc4cc3[nH]2)cc1)c1cccc(Br)c1`, the Inhibition in test [1] is 100%; in test [2], 89%; in test [3], 50%.

Consider `O=C(/C=C/C=C/c1ccc(Cl)c(Cl)c1)NCCCCCN1CCCC2CCCCC21` (stereo not drawn), for which the Inhibition in test [1] was found to be 91%; in test [2], 48%; in test [3], 41%.

As to `Cc1ccc(NC(=O)c2ccnc(N3CCN(c4ccncc4)CC3)c2)cc1F.O=C(O)C(F)(F)F`, the results for the Inhibition in test [1], in test [2] and in test [3] were 94%, 12% and 43%, respectively.

For the compound `CC1CC(C)CN(S(=O)(=O)c2cc(C(=O)Nc3cccc([N+](=O)[O-])c3)ccc2Br)C1` (stereo not drawn), the results for the Inhibition in test [1], in test [2] and in test [3] were 100%, 68% and 1%, respectively.

Regarding `Cc1cccc2nc(-c3cccc(-c4ccc(CNCc5cccc(N)c5)cc4)c3)[nH]c12.O=C(O)C(F)(F)F`, the Inhibition in test [1] was 100%; in test [2], 93%; in test [3], 19%.

In the case of `Nc1c(Cl)cc(C(O)CNCCCCCCOCCc2ccc(CO)s2)cc1Cl.O=C(O)/C=C/C(=O)O` (stereo not drawn), the values for the Inhibition in test [1], in test [2] and in test [3] were 86%, 71% and 1%, respectively.

Turning to `Cc1ccc(Nc2ccnc(Nc3ccc4c(c3)CS(=O)(=O)C4)n2)cc1O.Cl`, the Inhibition is 100% in test [1], 76% in test [2] and 82% in test [3].

`CC(C)(C)NS(=O)(=O)c1cc(C(=O)N2CCC(CCN3CCC(C(=O)c4ccc(F)cc4)CC3)(c3cccc(F)c3)CC2)c(Cl)cc1F`: the Inhibition was determined as 99% in test [1], 99% in test [2] and 0% in test [3].

With `c1ccc(C23NC(=Nc4nc5ccccc5[nH]4)NC2(c2ccccc2)NC(=Nc2nc4ccccc4[nH]2)N3)cc1` (stereo not drawn), the Inhibition in test [1] was 97%; in test [2], 89%; in test [3], 2%.

As to `O=C(Nc1cccc(-c2cccc(CN3CCCC3)c2)c1)c1ccc(Cl)cc1.O=C(O)C(F)(F)F`, the Inhibition in test [1] was 93%; in test [2], 32%; in test [3], 50%.

For `Nc1nccc(-c2ccc3c(-c4cccc(F)c4)cnc(N)c3c2)n1`, the Inhibition is 93% in test [1], 44% in test [2] and 41% in test [3].
